# Records with an inconclusive call do not appear. The source made the active and inactive calls. The calls were made as follows: active = hit-call score of the fitted dose curve at least 0.9, where 1 is the maximum; inconclusive = response in the unintended direction; inactive = score below 0.9.
# Target: Peroxisome proliferator-activated receptor gamma (Homo sapiens) (UniProt P37231)
# Assay: NVS_NR_hPPARg: NovaScreen (NVS) Nuclear Receptor Binding Assay for human Peroxisome Proliferator-activated Receptor gamma (PPARg) (AID 2283370)
# In short: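 Cell-free fluorescence polarization binding to human PPARg protein, read 2 h after dosing. Primary screen in duplicate at 25 uM, actives followed in concentration series; loss of signal relative to DMSO scored.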
# Sequence of Peroxisome proliferator-activated receptor gamma (Homo sapiens) (P37231 whole entry, looked up): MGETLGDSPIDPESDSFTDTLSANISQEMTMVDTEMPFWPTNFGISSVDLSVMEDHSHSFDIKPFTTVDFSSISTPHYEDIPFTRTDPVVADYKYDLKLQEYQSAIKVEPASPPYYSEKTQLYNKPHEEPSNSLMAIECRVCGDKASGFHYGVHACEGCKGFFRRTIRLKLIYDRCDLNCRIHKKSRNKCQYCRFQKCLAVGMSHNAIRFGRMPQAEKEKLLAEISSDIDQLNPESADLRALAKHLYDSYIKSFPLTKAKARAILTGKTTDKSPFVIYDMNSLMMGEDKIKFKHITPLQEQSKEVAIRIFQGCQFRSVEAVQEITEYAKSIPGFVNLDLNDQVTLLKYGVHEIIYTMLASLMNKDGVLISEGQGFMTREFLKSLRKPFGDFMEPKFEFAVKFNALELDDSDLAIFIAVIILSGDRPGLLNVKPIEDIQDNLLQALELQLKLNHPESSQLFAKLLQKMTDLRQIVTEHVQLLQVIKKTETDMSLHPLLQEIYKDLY
Structure (SMILES),AC50,outcome
CCOC(=O)c1ccc(N)cc1,41.6 µM (active),–
CC(C)C[C@H](NC(=O)OCC1c2ccccc2-c2ccccc21)C(=O)O,46.6 µM (active),–
Nc1ccccc1[N+](=O)[O-],–,inactive
CCCC(=O)OC(C)(C)Cc1ccccc1,13.4 µM (active),–
C[C@H]1O[C@@H](O[C@H]2[C@@H](O)C[C@H](O[C@H]3[C@@H](O)C[C@H](O[C@H]4CC[C@@]5(C)[C@H](CC[C@@H]6[C@@H]5C[C@@H](O)[C@]5(C)[C@@H](C7=CC(=O)OC7)CC[C@]65O)C4)O[C@@H]3C)O[C@@H]2C)C[C@H](O)[C@@H]1O,–,inactive
CCCCCCC(C)(C)S,–,inactive
CC(C)NCC(O)COc1ccc(CC(N)=O)cc1 (centres undefined),–,inactive
CCc1cc(Cc2cc(CC)cc(C(C)(C)C)c2O)c(O)c(C(C)(C)C)c1,–,inactive
CCCCCCCCCCCC(=O)OCC(O)CO (centres undefined),–,inactive
C=C1C[C@]23C[C@@]1(O)CC[C@H]2[C@@]12C=C[C@H](O)[C@@](C)(C(=O)O1)[C@H]2[C@@H]3C(=O)O,–,inactive
CC(C)CCCCCCCCCCCCCCC(=O)O,–,inactive
C=CC(C)(O)CCC=C(C)C (centres undefined),–,inactive
COc1ccccc1N=Nc1c(S(=O)(=O)O)cc2cc(S(=O)(=O)O)cc(NC(C)=O)c2c1O,–,inactive
O=CCc1ccccc1,–,inactive
C=C[Si]1(C)O[Si](C)(C=C)O[Si](C)(C=C)O[Si](C)(C=C)O1 (centres undefined),–,inactive
CC(=O)O[C@H]1C[C@@H]2CC[C@@]1(C)C2(C)C,–,inactive
C1=CC2C3C=CC(C3)C2C1 (centres undefined),2.39 µM (active),–
CCc1cc(C(C)(C)C)c(O)c(C(C)(C)C)c1,–,inactive
CN(C)c1cccc(O)c1,–,inactive

# Reference: PubChem BioAssay (EPA / NIEHS)
